Assay outcomes (PubChem)
D2 ag-1 – D2 dopamine receptor (human) agonism | P14416 | HEK293 T-REx D2 cells, calcium flux agonist mode | activation, % at 2 µM | actives 0.53% (n = 340,000) | AID 485358;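 active means activation over 3 SD above normal in the single-dose calcium agonist read, cut at about 30% in these data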; further: 0% is about no effect
Target sequence (P14416 whole entry, looked up): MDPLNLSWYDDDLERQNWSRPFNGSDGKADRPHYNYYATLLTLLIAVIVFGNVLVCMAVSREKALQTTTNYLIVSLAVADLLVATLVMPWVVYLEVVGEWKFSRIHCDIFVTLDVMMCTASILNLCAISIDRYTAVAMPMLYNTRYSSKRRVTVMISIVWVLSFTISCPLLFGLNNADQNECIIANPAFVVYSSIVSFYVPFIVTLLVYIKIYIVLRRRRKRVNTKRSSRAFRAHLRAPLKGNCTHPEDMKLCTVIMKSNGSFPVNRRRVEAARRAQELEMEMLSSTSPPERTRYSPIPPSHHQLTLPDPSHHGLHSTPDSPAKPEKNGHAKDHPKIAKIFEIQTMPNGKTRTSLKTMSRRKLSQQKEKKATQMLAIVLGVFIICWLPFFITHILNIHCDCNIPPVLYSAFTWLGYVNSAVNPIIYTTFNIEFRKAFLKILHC
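Calcium-flux readout, 1 cycle/sec over 180 s following compound pin transfer, in inducible HEK293 Trex D2 cells (force-coupled); dopamine controls included. Positive calcium responses during this window marked compounds as potential agonists.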
D2 PAM-1 – positively modulates the human D2 dopamine receptor allosterically | potentiation, % at 10 µM | HEK293 T-REx D2, calcium flux, EC20 dopamine potentiation | AID 485347 | actives 0.34% (n = 340,000) | P14416;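 active means potentiation over 3 SD above the plate norm, cut at about 30% in these data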; further: 0% is about no effect
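Using a no-wash calcium dye in inducible, force-coupled HEK293 Trex cells expressing D2, we tracked fluorescence each second for 180 s after compound, then for 180 s after EC20 dopamine to detect augmented signalling.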
D2 PAM-2 – potentiates the human D2 dopamine receptor allosterically; P14416; DiscoveRx D2 beta-arrestin cells, luminescence, 90 min; 100% = 57 uM dopamine signal; potentiation, % (no concentration beside the values); actives 0.23% (n = 360,000); in the data active means potentiation above about 50%; inconclusive means mostly about 30% to 49%
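PathHunter D2 cells, attached overnight at 37 deg C, received compound in DMSO plus dopamine at EC20 (50 nM final) for 90 min at 37 deg C. Beta-arrestin recruitment was read as luminescence after 1 h with detection reagent at ambient temperature.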
D2 antagonist – D2 dopamine receptor (human) antagonism; P14416; HEK293 TREx D2 cells, calcium flux, dopamine EC80; actives 2% (n = 340,000); inhibition, % at 10 µM; in the data active means inhibition above about 30%; inactive means below that, where a call was filed; further: 0% is about no effect
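In this primary screen, negative modulation is detected by tracking calcium flux after an EC80 dopamine challenge in inducible HEK293 T-REx D2 cells preexposed to test compound for 180 s.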
D2 ag-2 – agonists of human D2 dopamine receptor (beta-arrestin); P14416; DiscoveRx PathHunter D2 beta-arrestin, luminescence, 90 min; 100% = 57 uM dopamine signal; activation, % (test concentration not listed); actives 0.084% (n = 360,000); in the data active means activation above about 40%; inconclusive means between about 15% and that limit
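Agonist mode: compounds alone added to overnight-plated D2 PathHunter cells for 90 min at 37 C, with 57 uM final dopamine (EC100) defining full response. Beta-arrestin recruitment detected by chemiluminescent reagent, read after 1 h at ambient temperature.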
An asterisk follows results filed as active; ? = inconclusive; / = not tested or not shown. A selection: hits, their analogues and other compounds. The true share with any hit is near 2.4%.

SMILES	D2 ag-1	D2 PAM-1	D2 PAM-2	D2 antagonist	D2 ag-2
O=c1[nH]nc(CNc2ccc(O)cc2)c2ccccc12	1	16	71*	-17	14
Cn1c(SCC(=O)Nc2ccc(N3CCOCC3)c(Cl)c2)nnc1-c1ccccc1	/	/	-4	/	1
Cc1nc(NCc2ccco2)[nH]c(=O)c1CCC(C)C	3	/	11	30*	12
CCn1c(=O)cc(SCC(=O)NCCCN2CCC(C)CC2)c2ccccc21	0	-18	-8	-1	1
CCN1CCCC1CNC(=O)c1cc(NC(C)=O)c(N(C)C)cc1OC (configuration not stated)	0	-19	-18	69*	-1
Cc1ccc(C)c(S(=O)(=O)N2CCN(C(=O)CCNS(=O)(=O)c3ccc(C)c(C)c3)CC2)c1	0	32*	9	-16	2
CC(C)CCNc1nc(N)c([N+](=O)[O-])c(NCC2CCCO2)n1 (configuration not stated)	32*	2	-31	24	2
COc1ccc(OC)c(CCNC(=O)CN2C(=O)CC(C)(C)S(=O)(=O)c3ccccc32)c1	0	34*	-3	-1	1
Cc1cc(C(=O)N2CCN(S(=O)(=O)c3ccccc3C#N)CC2)c(C)o1	0	20	-4	23	-4
Cn1nnnc1SCCCNCc1ccccc1OCc1ccc(F)cc1	-1	-32	/	/	/
COCC(=O)Nc1cc(C(=O)Nc2ccccc2C)ccc1Cl	0	0	-6	32*	-1
COCC1CCN(C(=O)c2cc(COc3ccc(OC)c4ccccc34)on2)C1 (configuration not stated)	/	/	24	/	2
Cc1cccnc1NC(=O)c1ccc(Cl)c(S(=O)(=O)N2CCCCCC2)c1	0	-1	-14	56*	1
CC1CN(S(=O)(=O)c2ccc(F)cc2)C(C)N1C(=O)N1CCOCC1 (configuration not stated)	0	-11	2	32*	-1
CCc1ccc(C(=O)Nc2cccc(-c3nc4cc(C(C)C)ccc4o3)c2)cc1	0	16	/	/	/
O=C1CN(C(=O)COC(=O)c2ccc([N+](=O)[O-])s2)c2ccccc2N1	/	/	69*	/	?
NC(=S)N/N=C/c1cccc(O)c1O	0	-2	16	-6	2
COc1cc(CO)ccc1Oc1nnnn1-c1ccc(C(N)=O)cc1	0	-6	-6	31*	-1
COc1ccc2c(c1)C1=NN(/C(C)=C/C(C)=O)C(c3ccc(F)cc3)C1CC2 (configuration not stated)	1	-3	51*	-1	6
CCCSCCCNC(=O)c1cc2c(s1)CS(=O)(=O)C2	0	0	5	-5	-1
Cc1cc(C(=O)COC(=O)c2ccc3c(c2)NC(=O)CS3)c(C)n1CCc1ccc(Cl)cc1	-1	14	6	63*	2
COc1ccccc1-n1cnc2c(c1=O)c1nc3ccccc3nc1n2-c1ccc(C)cc1	-2	33*	-14	-24	-4
O=C(NCCc1ccc(Cl)cc1)C1CCN(c2ncccn2)CC1	-2	10	-26	61*	-2
COc1ccc(NC(=O)COC(=O)CCCOc2ccc(Cl)cc2Cl)cc1	0	-20	-9	40*	1
CCn1c(SCC(=O)N2c3ccccc3Sc3ccccc32)nnc1-c1ccco1	1	40*	10	-13	2
SMILES	D2 ag-1	D2 PAM-1	D2 PAM-2	D2 antagonist	D2 ag-2
Cc1cc(NS(=O)(=O)c2c(C)[nH]c(=O)[nH]c2=O)ccc1Br	0	-8	-8	41*	-4
NC(=O)c1ccsc1NC(=O)C1CCCN1S(=O)(=O)c1ccc(Cl)cc1 (configuration not stated)	0	-3	-4	6	-5
COc1ccc(-c2nc3ccccc3n3c(-c4ccc(OC)cc4)c4c(=O)n(C)c(=O)n(C)c4c23)cc1	-1	7	/	/	/
COc1ccc(NC(=O)N(C2CCCCC2)C2CCN(C(C)C)CC2)c(OC)c1	1	/	11	50*	1
O=C(NCC(c1ccco1)N1CCCC1)c1cn(-c2ccccc2)nc1-c1ccc(F)cc1 (configuration not stated)	-1	-22	-49	76*	-4
CCOC(=O)Cn1c(=O)n(CC2CCCO2)c2nc(-c3c(F)cccc3Cl)nc(C(N)=O)c21 (configuration not stated)	0	14	/	/	/
CCC(=O)Nc1ccc2nc(SCCOc3ccc(C)cc3OC)sc2c1	-1	-3	/	/	/
Cc1[nH]c2ccc(C(=O)N3CCN(c4ccccc4F)CC3)cc2c1C	3	2	/	/	/
NC(=O)c1ccsc1NC(=O)CN1C(=O)NC2(CCCCC2)C1=O	0	-7	-2	-4	2
O=C(NCc1ccc(F)cc1)C1CCN(S(=O)(=O)c2ccc3c(c2)CCCN3C(=O)C2CCC2)CC1	1	-5	/	/	/
CC(=O)N1CCc2cc(C(=O)CN3CCN(c4cccc(Cl)c4)CC3)ccc21	54*	-16	-13	73*	10
Cn1c(=O)c2c(nc(N3CCCCC3)n2C)n(C)c1=O	-1	30*	4	-10	1
CCC(Cc1ccccc1)NC(=O)c1csc2c1CCCCC2 (configuration not stated)	0	9	/	/	/
COc1cc(/C=N/N(C)C)ccc1OC(=O)c1cccs1	-1	42*	-10	-13	3
COc1ccc(CCNC(=O)c2cccc(S(=O)(=O)N3CCCC3)c2)cc1OC	0	5	-12	5	-6
Cc1ccc(Cl)cc1NC(=S)N(CCCN1CCN(C)CC1)Cc1cccs1	2	-30	-18	45*	-7
CCCn1c(SCC(=O)NCc2ccco2)nnc1C(C)C	0	-7	1	47*	-2
CC(=O)N(C)/C=C1\Sc2ccccc2C1=O	0	-4	-3	-16	3
Cc1cc(C)c2ccc(C)[n+]([O-])c2c1O	0	1	-14	37*	1
CCn1c(CN2CCCCC2)nc2cc(S(=O)(=O)N3CCCCC3)ccc21	-1	-29	-15	55*	-4
O=c1c2ccc(Cl)cc2[nH]c(=S)n1CCCN1CCOCC1	0	-20	-18	34*	-5
COCCCNC(=S)NC1CC2CCCC(C1)N2Cc1ccco1 (configuration not stated)	0	-16	-25	-16	-1
CCCOc1ccc(/C=C2\SC(N)=NC2=O)cc1OC	-1	-10	-5	66*	-1
Cc1ccc2nc(-c3cccc(NC(=O)CSc4ccc(Cl)cc4)c3)oc2c1	0	7	/	/	/
Cc1nnc(SCC(=O)Nc2nc(-c3ccccc3)cs2)n1N	0	7	0	-2	-1
Cc1cn2c(=O)cc(COc3cccc(NC(=O)c4ccc(C(C)(C)C)cc4)c3)nc2s1	0	1	/	/	/
COC(=O)CN(c1ccc(F)cc1)S(=O)(=O)c1ccccc1	4	/	-4	47*	-1
O=C(CSc1nc2c([nH]c3ccccc32)c(=O)n1-c1ccccc1)N1CCCCC1	0	-6	/	/	/
